Compound activity as filed in PubChem BioAssay.
HEK293 tox – qHTS of GLP-1 Receptor Inverse Agonists: Cytotox Screen; Potency, µM (series often up to 38.3 µM), hits mostly inhibitors; HEK293 cAMP-luciferase reporter cells, luminescence, 24 h; 410,000 tested, 0.13% active;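 further: loss of luciferase light is scored as toxicity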
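Quantitative HTS format, 1536 wells, 200 cells/uL seeded. Compounds: 23 nL, 24 h, 37 °C. Detection: luciferase reagent, luminescence at 12 min RT; decreased signal taken as cytotoxic.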
LDHA block – qHTS assay for inhibitors of human lactate dehydrogenase; L-lactate dehydrogenase A chain (Homo sapiens), P00338; purified LDHA, NADH/diaphorase-resazurin fluorescence; hits give low values; activity change, % (values are at about 110 or 230 µM); 480,000 tested, 0.15% active; in the data active means activity change below about -30%; inconclusive means mostly about -25% to -30%
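Human LDH5 at 2 nM final in Tris HCl pH 7.4 with 0.06 mM NADH and 0.2 mM pyruvate, reacted 5 minutes at room temperature. Remaining NADH coupled via diaphorase/resazurin; resorufin fluorescence read at 0 and 20 minutes, normalized to enzyme-free and DMSO wells.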
PTHR1 ag – qHTS for PTHR1 Agonists: Primary Screen; 410,000 tested, 0.075% active; HEK293 GP2 PTHR1 cells, GloSensor cAMP luminescence, 1 h; Potency, µM (series often up to 115 µM), most hits filed as activators; AID 743266, 2014; further: nearly all actives have a fitted effect of over 55% in size
Target sequence (Q03431 whole entry, looked up): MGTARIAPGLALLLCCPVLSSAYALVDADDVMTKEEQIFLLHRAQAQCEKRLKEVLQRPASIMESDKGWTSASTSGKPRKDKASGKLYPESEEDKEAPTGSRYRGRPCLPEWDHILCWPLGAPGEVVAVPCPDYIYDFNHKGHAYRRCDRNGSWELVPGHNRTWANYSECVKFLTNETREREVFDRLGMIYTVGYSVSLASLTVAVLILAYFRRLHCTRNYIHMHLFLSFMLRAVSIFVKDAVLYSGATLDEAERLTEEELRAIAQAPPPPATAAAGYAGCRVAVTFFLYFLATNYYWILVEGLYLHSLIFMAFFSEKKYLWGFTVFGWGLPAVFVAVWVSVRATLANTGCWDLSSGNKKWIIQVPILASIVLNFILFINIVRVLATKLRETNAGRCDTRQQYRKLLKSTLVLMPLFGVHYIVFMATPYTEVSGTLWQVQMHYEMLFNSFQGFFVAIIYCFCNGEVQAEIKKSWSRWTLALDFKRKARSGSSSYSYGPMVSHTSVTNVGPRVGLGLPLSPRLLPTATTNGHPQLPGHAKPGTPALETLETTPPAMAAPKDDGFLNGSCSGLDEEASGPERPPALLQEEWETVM
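HEK-293-derived GP2 cells expressing PTHR1 and a GloSensor cAMP reporter, 3,000/well, plated overnight, given luciferin plus IBMX (each 0.5 mM as added) for 1 h at 37 °C, then compound for 1 h at 37 °C. Luminescence was read after 15 min at room temperature.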
GLP-1R inv ag – qHTS of GLP-1 Receptor Inverse Agonists (Inhibition Mode). HEK293 GLP-1R CRE-luciferase, luminescence, 24 h; GLP-1R form is constitutively active. Potency, µM (doses to about 38.3 µM), hits mostly inhibitors. 410,000 tested, 1.6% active. Glucagon-like peptide 1 receptor (Homo sapiens), P43220. AID 624417, 2012; further: nearly all actives have a fitted effect of over 55% in size
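GLP-1R inverse agonism mode: basal reporter luminescence in engineered HEK293 cells measured after one day of compound exposure at 37 deg C, with a 12 min room-temperature detection step.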
mIDH1 inhibitor – qHTS for Inhibitors of mutant isocitrate dehydrogenase 1 (IDH1): qHTS | 390,000 tested, 0.093% active | IDH1-R132H enzyme, NADPH consumption, diaphorase/resazurin fluorescence | Potency, µM (titrated, usually from 76.6 µM), most hits filed as inhibitors | AID 602179, 2012 | Isocitrate dehydrogenase [NADP] cytoplasmic (Homo sapiens), O75874; further: nearly all actives have a fitted effect of over 65% in size
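IDH1-R132H (0.5 ug/mL) preincubated 30 min with compound, then NADPH (0.016 mM) and alpha-KG (2 mM) added; 80 min at RT, pH 7.5. Remaining NADPH coupled via diaphorase/resazurin to fluorescence (540/590 nm); concentration-response curves normalized to no-enzyme control.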
GLP1R ag – qHTS of GLP-1 Receptor Agonists | HEK293 GLP-1R CRE-luciferase, luminescence, 4-6 h; cells express a hypersensitive GLP-1R form | 380,000 tested, 0.007% active | Glucagon-like peptide 1 receptor (Homo sapiens), P43220 | Potency, µM (doses to about 45.6 µM), most hits filed as activators
Hits are given with their value; . = inactive; ? = inconclusive; / = no result given. The list is not random: actives were taken first. Their share in the collection is about 1.7%. Unless noted, the call rests on the fitted dose curve; in most records, active means well fitted curve in the direction sought with a large enough effect; inconclusive means small, poorly fitted or top-dose-only effect, or another doubt; inactive means no such curve, though single readings can be large; an effect the other way counts as inactive or inconclusive.

SMILES	HEK293 tox	LDHA block	PTHR1 ag	GLP-1R inv ag	mIDH1 inhibitor	GLP1R ag
COc1cccc(NC(=O)Nc2nc(SC)ns2)c1	.	.	.	?	.	.
Cc1ccc(CNC(=O)CN(c2ccc(Cl)cc2Cl)S(=O)(=O)c2ccccc2)cc1	.	.	.	10µM	.	/
CN(Cc1cccs1)C(=O)c1ccc(S(=O)(=O)N2CCCCC2)cc1	.	.	.	.	.	.
O=C1CC(c2ccccc2)Cc2[nH]c(=O)c(-c3nc(-c4ccc(Cl)cc4)cs3)cc21 (stereo unspecified)	.	.	.	?	.	/
COc1ccc(N(Cc2ccccc2)S(=O)(=O)c2cccc(C(=O)NC3=NCCS3)c2)cc1	.	.	.	10µM	.	.
Cc1ccc(-c2nc(CNC(=O)C(C)Oc3ccc(F)cc3)cs2)cc1 (stereo unspecified)	/	.	/	/	/	/
O=C(NC1CCCC1)C(c1ccccc1)N(Cc1ccc2c(c1)OCO2)C(=O)Cc1cccs1 (stereo unspecified)	.	.	.	10µM	.	.
Cc1ccccc1C(=O)Nc1cccc(NC(=O)c2ccc(F)cc2)c1	.	.	.	10µM	.	.
O=S(=O)(c1ccc(-c2nc(-c3ccccc3)no2)o1)N1CCOCC1	/	.	/	/	/	/
Cc1nc(-c2cccc(NC(=O)c3ccco3)c2)cs1	.	.	.	.	.	.
Clc1ccc(/C=N/Nc2ncnc3ccccc23)cc1Cl	2.2µM	.	.	?	.	.
C[C@H](CO)N1C[C@H](C)[C@H](CN(C)S(=O)(=O)c2cccc(F)c2)OCc2ccccc2-c2c(n(C)c3ccccc23)C1=O	.	.	.	11µM	.	.
CCOc1ccc(S(=O)(=O)n2cc(-c3ccc(F)cc3)c(N)n2)cc1	.	.	.	?	.	.
O=C(NCC(O)c1ccccc1)c1ccc(CNS(=O)(=O)c2ccc(F)cc2)cc1 (stereo unspecified)	/	.	/	/	/	/
O=C(Cn1cc(SCc2ccc(C(F)(F)F)cc2)c2ccccc21)N1CCCC1	.	.	.	?	.	/
Cc1sc2nc(C3CC3)nc(N3CCN(C(=O)c4ccc(Cl)cc4)CC3)c2c1C	.	.	.	8.9µM	.	.
COc1cccc(C(C)NC(=O)Nc2ccccc2Cl)c1 (stereo unspecified)	.	.	.	12.6µM	.	.
COc1ccc(/C=C/C(=O)N(CC(C)C)CC(C)C)cc1Br	.	.	.	11.2µM	.	.
O=Cc1c(-c2ccc(Cl)cc2)[nH]c2ccccc12	/	.	/	/	/	/
Cc1oc(-c2ccccc2)cc1C(=O)Nc1cccc2ccccc12	.	.	.	10µM	.	.
CCc1nn(CC(=O)NCCCN(CC(C)C)CC(C)C)c(=O)c2cc3sc(C)cc3n12	.	.	?	.	.	/
CCOC(=O)C1CCCN(C(=S)Nc2ccc(F)cc2)C1 (stereo unspecified)	.	.	.	.	.	.
OC(CN1CCCC1)Cn1ccc2ccccc21 (stereo unspecified)	.	.	.	.	.	.
CC(CNC(=O)c1nnc(C(=O)Nc2ccccc2)s1)c1ccccc1 (stereo unspecified)	/	.	/	/	/	/
CCOC(=O)C1CCC(CN(Cc2ccc(OC)cc2)S(=O)(=O)c2ccc(F)c(C(=O)Nc3c(C)cccc3C)c2)CC1 (stereo unspecified)	.	.	.	2µM	.	/
SMILES	HEK293 tox	LDHA block	PTHR1 ag	GLP-1R inv ag	mIDH1 inhibitor	GLP1R ag
CCOC(=O)c1[nH]c2c(c1Cc1ccccc1)C(=O)CC(c1ccccc1)C2 (stereo unspecified)	.	.	.	11µM	.	/
COc1ccccc1N1CCN(C2CCCCC2NS(=O)(=O)c2ccccc2)CC1 (stereo unspecified)	.	.	.	10µM	.	.
COc1cc2c(cc1OC)C(C)N(C(=O)c1cc(Cl)cc(Cl)c1)CC2 (stereo unspecified)	/	.	/	/	/	/
CC1CCCC(C)N1C(=O)c1ccccc1Nc1ccc(SC(F)F)cc1 (stereo unspecified)	.	.	.	5.6µM	.	.
COc1ccc(NC(=O)CN2C(=O)C(c3ccc(C)cc3)=NC23CCCCCC3)cc1Cl	.	.	.	11µM	/	/
CC1CCN(S(=O)(=O)c2ccc(C(=O)NCc3ccc4c(c3)OCO4)cc2)CC1	.	.	.	.	.	.
Cc1cc(NC(=O)c2cccn2-c2nnc(N3CCCCC3)s2)ccc1Br	.	.	.	10µM	.	/
CN(CCCNC(=O)c1ccccn1)CC(F)(F)F	/	.	/	/	/	/
